PubChem BioAssay AID1645838 (ICCB-Longwood Screening Facility, Harvard Medical School, 2021)
“And” between values parts separate entries of the source, which are not always exact repeats. Identical values can stand only once. The campaign covered roughly 2,000 compounds. About 100 (5%) were called active. Rule as the data show it: active = z-score above about 2; inactive = the rest. Shown is part of a subset that was picked to be rich in actives.

Assay: supercomplex reporter luminescence per Hoechst cell count – Hoechst nuclei count (AID 1645838);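 also: control cybrid cells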;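 as to z-score: higher means more mitochondrial supercomplex formation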
Details: Cells, luminescence/Hoechst cell count ratio; for z-score: stronger effect = higher value; for cell count: measured here: cell number, Hoechst nuclei count
[1] = library stock concentration (final well concentration not given) 80 uM
[2] = library stock concentration (final well concentration not given) 400 uM
[3] = library stock concentration (final well concentration not given) 2 mM
[4] = library stock concentration (final well concentration not given) 46 uM
[5] = library stock concentration (final well concentration not given) 278 uM
[6] = library stock concentration (final well concentration not given) 1.67 mM
[7] = library stock concentration (final well concentration not given) 10 mM

Question: With `CCCCC[C@@H](O)/C=C/[C@@H]1[C@H](C/C=C\CCCC(=O)O)[C@@H](O)C[C@H]1O` as the compound, how does the z-score read?
Answer: -0.594 (inactive)

Question: And the cell count?
Answer: 5750

Question: With `COCCOc1ccc2c(c1)ncn2-c1ccc2cccc(N3CCC(N)CC3)c2n1` as the compound, how does the outcome (library stock 10 mM) read?
Answer: inactive; censored for cell count

Question: What about the z-score [1] of the same compound?
Answer: 1.84 (inactive)

Question: What about the z-score [2] of the same compound?
Answer: 2.21 (active)

Question: And the z-score [3]?
Answer: 2.12 (active)

Question: What about the cell count [1] of the same compound?
Answer: 4940

Question: What about the cell count [2] of the same compound?
Answer: 5070

Question: What about the cell count [3] of the same compound?
Answer: 4020

Question: With `CCCCC[C@H](O)CC[C@@H]1[C@@H](C/C=C\CCCC(=O)O)[C@@H](O)C[C@H]1O` as the compound, how does the z-score read?
Answer: -1.49 (inactive)

Question: And the cell count?
Answer: 6030

Question: For `CCCCC[C@H](O)/C=C/[C@@H]1[C@H](CCCCCCC(=O)O)[C@@H](O)C[C@H]1O`, which z-score is on record?
Answer: 0.0726 (inactive)

Question: What about the cell count of the same compound?
Answer: 4940

Question: For `CCN(CC)c1ccc(C2=C(Cl)C(=O)c3ncccc3C2=O)cc1`, which z-score is on record?
Answer: -0.697 (inactive)

Question: And the cell count?
Answer: 3780

Question: With `Cc1cc(N2CCOCC2)ccc1Nc1nc(NC2CCCCC2)c2[nH]cnc2n1` as the compound, how does the z-score [4] read?
Answer: -0.914 (inactive)

Question: What about the z-score [5] of the same compound?
Answer: -0.363 (inactive)

Question: And the z-score [6]?
Answer: 3.33 (active)

Question: What about the z-score [7] of the same compound?
Answer: 3.68 (active)

Question: And the cell count [4]?
Answer: 7450

Question: What about the cell count [5] of the same compound?
Answer: 5730

Question: And the cell count [6]?
Answer: 2040

Question: What about the cell count [7] of the same compound?
Answer: 2130

Question: With `c1ccc2c(Oc3nc(Nc4ccc(N5CCOCC5)cc4)c4ncn(C5CCCCC5)c4n3)cccc2c1` as the compound, how does the z-score read?
Answer: -0.437 (inactive)

Question: What about the cell count of the same compound?
Answer: 5560

Question: Which results are given for `c1nc2nc(Nc3ccc(N4CCOCC4)cc3)nc(NC3CCCCC3)c2[nH]1`?
Answer: outcome (library stock 2 mM): inactive; censored for cell count; outcome (library stock 10 mM): inactive; censored for cell count; z-score [1]: -0.0131 (inactive); z-score [2]: 1.19 (inactive); cell count [1]: 4690; cell count [2]: 2200

Question: For `NC(N)=NN=Cc1ccc(Cl)c(Cl)c1`, which z-score [1] is on record?
Answer: -0.108 (inactive)

Question: What about the z-score [2] of the same compound?
Answer: 0.196 (inactive)

Question: What about the z-score [3] of the same compound?
Answer: -0.953 (inactive)

Question: And the z-score [7]?
Answer: -0.658 (inactive)

Question: What about the cell count [1] of the same compound?
Answer: 5310

Question: And the cell count [2]?
Answer: 4750

Question: And the cell count [3]?
Answer: 4910

Question: What about the cell count [7] of the same compound?
Answer: 4260

Question: Which results are given for `CCCCC[C@H](O)/C=C/[C@H]1[C@H](O)CC(=O)[C@@H]1CCCCCCC(=O)NCCO`?
Answer: z-score: 0.115 (inactive); cell count: 5420

Question: For `NC1=NC(=O)/C(=C/c2ccc(O)cc2)S1`, which z-score is on record?
Answer: 0.333 (inactive)

Question: What about the cell count of the same compound?
Answer: 5020

Question: Which z-score does the source give for `CCCCCCCC/C=C\CCCCCCCC(=O)OCC(O)COP(=O)(O)O` (stereo unspecified) here?
Answer: -0.58 (inactive)

Question: What about the cell count of the same compound?
Answer: 5650

Question: With `O=C(O)CCC/C=C\C[C@@H]1[C@@H](/C=C/[C@@H](O)COc2cccc(C(F)(F)F)c2)[C@H](O)C[C@@H]1O` as the compound, how does the z-score read?
Answer: -0.654 (inactive)

Question: What about the cell count of the same compound?
Answer: 5730

Question: Which results are given for `Cc1ccc(COC(=O)N2CCC(CNc3ncccn3)C(F)C2)cc1` (stereo unspecified)?
Answer: z-score [1]: -0.136 (inactive); z-score [2]: 0.087 (inactive); z-score [3]: -0.148 (inactive); z-score [7]: -0.243 (inactive); cell count [1]: 5400; cell count [2]: 5130; cell count [3]: 5140; cell count [7]: 5210

Question: Which z-score [1] does the source give for `CCCS(=O)(=O)Nc1ccc(F)c(C(=O)c2c[nH]c3ncc(-c4ccc(Cl)cc4)cc23)c1F` here?
Answer: -0.652 (inactive) and -0.181 (inactive)

Question: What about the z-score [2] of the same compound?
Answer: -0.587 (inactive) and -0.185 (inactive)

Question: What about the z-score [3] of the same compound?
Answer: -0.572 (inactive) and -0.608 (inactive)

Question: And the z-score [7]?
Answer: 0.969 (inactive) and -0.885 (inactive)

Question: What about the cell count [1] of the same compound?
Answer: 4780 and 6010

Question: What about the cell count [2] of the same compound?
Answer: 4780 and 5900

Question: What about the cell count [3] of the same compound?
Answer: 4410 and 5850

Question: And the cell count [7]?
Answer: 2140 and 5020

Question: For `O=C(O)c1ccc(-c2c[nH]c3ncc(-c4ccccc4)cc23)cc1C1CCCC1`, which z-score [4] is on record?
Answer: -0.226 (inactive)

Question: And the z-score [5]?
Answer: -0.179 (inactive)

Question: And the z-score [6]?
Answer: -0.154 (inactive)

Question: And the z-score [7]?
Answer: 2.58 (active)

Question: What about the cell count [4] of the same compound?
Answer: 6280

Question: And the cell count [5]?
Answer: 6090

Question: What about the cell count [6] of the same compound?
Answer: 5580

Question: What about the cell count [7] of the same compound?
Answer: 1970
